Results taken from PubChem BioAssay AID1508600 (Functional Genomics Laboratory (NCATS/FGL), 2020).
The campaign covered roughly 53,000 sequences. About 3,700 (7%) were called active. This is one part of a sample in which actives are shown more often than they occur.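 How the source made its calls: active means gene knockdowns whose robust z-score for IL-1 alpha signal is at least 2 or at most -2, so actives lie on both sides; inactive means the rest.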

experiment: Components of the Cytosolic LPS Sensing Pathway: Gene Identification via Genome-wide siRNA Screen; conditions: RAW264.7 macrophages, IL-1a HTRF, actives lie on both sides, screened at 100 nM (by protocol), cells primed 5 h with Pam3CSK4 first;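 further: robust z of the log signal after scaling to non-targeting control siRNA wells of the plate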
Method in brief: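 RAW264.7 mouse macrophages reverse-transfected with single siRNAs (100 nM final) for 48h, primed with Pam3CSK4 for 5 hours, then transfected with LipidA for 24 hour. Supernatant IL-1a read by HTRF; values normalized to negative-control median, log-transformed robust z-scores.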

Sequence	z-score
GCAUAGCAAUGAAAAUCUATT against Lrit2	1.06 (inactive)
GGAACUUGUACAAAUAGGATT against Lpcat1	0.587 (inactive)
CGCUCGUUACCUAAAGCAGTT against Nwd1	-2.78 (active)
GGAACAGUUCAAGUGAAGCTT against Sertad2	-0.0174 (inactive)
CCGGUUGUUUUGAGUGUUGTT against Rad9b	1.09 (inactive)
GGGUUAUAGGUGUGUGUGCTT against Gemin6	-0.389 (inactive)
GCUCCUUUGGUUCAACAUCTT against Olfr635	-1.78 (inactive)
GGAAGAAACAUGUAUCAUGTT against Tff1	0.556 (inactive)
GCCAACUACGUAUAUACAUTT against 4921511C20Rik	2.41 (active)
GGAUGAAUAUGGUGUUUCUTT against Rnf138	-2.23 (active)
GGUGUUUACUCCGUACCCATT against Tbrg4	-2 (inactive)
GGGAAAUUAUUACCAAAAGTT against N4bp1	-0.83 (inactive)
CCACAGUAUCAUGUAACUATT against Il1a	-2.23 (active)
GGUCACUGUUAGUUAUUAATT against Tcerg1l	0.954 (inactive)
GGUCUCAAAGAAAUCUGUATT against Bcap29	-2.4 (active)
GGCCCAUAAUUAAAUGUUUTT against Stac2	0.438 (inactive)
GCUUGUGCGAGUGUUGGAUTT against Has1	2.21 (active)
GGCAGUUCUCCAGUGCUUUTT against Mtss1	-1.32 (inactive)
GGCGAUUCUGGCUCUCUUUTT against Commd9	1.28 (inactive)
GGGCAAAAGCUGUUACAAGTT against Ahrr	-0.0958 (inactive)
CGAGCCUCUGUGAUAUCCATT against Cst11	-2.69 (active)
GGGCUGGAGUCUGAUACAUTT against Rbm5	3.39 (active)

Sequence	z-score
GCAGACAAUAUCUCUGAAUTT against Olfr459	-0.942 (inactive)
CCAUAUGGCUUAUCUUAUUTT against Adam5	0.138 (inactive)
GGUACUUUCGGACUCAGUUTT against Ipp	-0.0605 (inactive)
GGAAAUGAAGAGUGUUGAATT against Slc7a3	-0.4 (inactive)
GUUUUUCAUACAGUAGUAGTT against Vmn1r27	0.42 (inactive)
CGAUCUAGUCCGCCAUUACTT against Lck	-1.3 (inactive)
GACAUACAAUCUCCUACAUTT against Olfr478	0.818 (inactive)
CCGCUUUUGUCAAGUUUUCTT against Asap1	2.65 (active)
GCUUUGAGAACCUUGGUAATT against Rab9b	-0.652 (inactive)
GGCGAUGGAAAGACUGCACTT against Hus1b	0.311 (inactive)
GGAAAGAGGAAGAUAAAGUTT against 2310002L09Rik	-1.17 (inactive)
GAGAACUCUCUAAACAAGUTT against Cks2	0.714 (inactive)
GGAAUCAGGAAUGCUACUUTT against Tsr1	0.216 (inactive)
CCAUCGACUGUUUCAUCCUTT against Olfr987	-0.915 (inactive)
CGUGGGACCUGGUAUGUAATT against Slc22a12	2.79 (active)
GGUGCUAUUCAUCUGCACGTT against Lonp1	-1.09 (inactive)
GGAGAUGAAAAAAACGAGCTT against Rxylt1	-0.222 (inactive)
GGCAGUUGAUUCCUUUAAATT against Baz1a	0.0425 (inactive)
GCCAAGCUUGUCCAUUGAUTT against Akap9	-0.443 (inactive)
GGUCAAAAUAGAAGGAGUATT against Klhl4	0.124 (inactive)
GCUGCUUUAGCUUAGUUUUTT against Vwa7	0.457 (inactive)
GCUGAAAGAUUUACUGCCCTT against Bhlhe41	2.95 (active)

Sequence	z-score
GGAUUUCUACCAGCUCGUGTT against Pop5	1.62 (inactive)
GGAGCUGGAGACUAAAGCUTT against Slc29a2	-0.478 (inactive)
GGCAAAUGGAAACAGCCAUTT against Serpina1d	-1.56 (inactive)
CGUCAUAAAGAAUAGUUCCTT against Ncoa4	0.965 (inactive)
CCGGGUAGUGAGUAAGCUUTT against Neu2	-3.51 (active)
CGGCACUGUCAUAAGUGUGTT against Utp4	2.39 (active)
GGAGAUGUACCACAAUGCCTT against Prss29	-0.128 (inactive)
GGAAUAUUUUGCUUGUGUGTT against Dnmt3a	-0.925 (inactive)
CCAGGUUGAUGAUUUCAACTT against Tbcc	-1.43 (inactive)
GGAAGAGAAGUUGUCCAAATT against Creld1	0.477 (inactive)
GCCUUUCAUACAUUCAACATT against Olfr313	-1.49 (inactive)
GGAGCCUAUCGCUUUACUCTT against Vps16	1.18 (inactive)
GCAGAAGUUAAGAUGCAUATT against Usf1	2.02 (active)
GCUGUAAGGAGGAACUUCUTT against Btg1	-1.03 (inactive)
GGAGAAAGCAGAGAUAAAATT against Cdk11b	-1.8 (inactive)
GGAAGGCCAUUUCAACUAATT against Olfr1367	1.54 (inactive)
GGCUUUGUCGUUAAUUUUUTT against Auh	0.322 (inactive)
GGGAAAGGAUUCAAUUAAGTT against Lratd2	0.0415 (inactive)
GGGCUUAAGCUUUGAGGGUTT against Foxs1	0.213 (inactive)
GGGAGCAUCAAACAACAAUTT against Tbr1	0.742 (inactive)
GGGAAACUCAAACUGAUUGTT against 9930104L06Rik	0.0417 (inactive)
GGCUACUGUAAGAUUUCUATT against Mgat4f	1.98 (inactive)

Sequence	z-score
GCCAUGUCAAUCAAUCACUTT against Nucks1	-2.57 (active)
GGUCUUUCAAGUUGCAUACTT against Lama1	0.491 (inactive)
GGGCAACGUAUUCACAUUATT against Manbal	2.86 (active)
GGCAGAAGUCCAACUUCUUTT against Pirt	-0.363 (inactive)
GGUUCUGAAAGAGUGUUAGTT against Htatsf1	-1.58 (inactive)
GGCUUAUUGGAAGAGGACGTT against Ier5	0.559 (inactive)
GCGAGGUGUCUCUAUCAACTT against Mrpl11	3.37 (active)
GCAACAUAUGGUAUACUGUTT against Mdm4	1.41 (inactive)
GGACACAGCAAGAAGAUACTT against Wfdc12	-1.79 (inactive)
CCAGUCUUGCCCUUUAGUGTT against Foxi2	-1.88 (inactive)
GGACAUAAAAGUGUCUCGATT against Cldn13	0.16 (inactive)
CCCUUUGUGUGGAUUAUAUTT against Sp9	2.91 (active)
GGCCAUGAGGAAAACAAGATT against Coro7	-1.01 (inactive)
CGAUAAAAGACCCAAAUUATT against Emx2	1.86 (inactive)
GGGACAGUACAGAGUGCUGTT against Hmx1	0.755 (inactive)
GCACUUCUACCGGAAAGUUTT against Mad2l1bp	-0.761 (inactive)
GGCCUUUGUACAGGACCCATT against Tor2a	-1.01 (inactive)
GGUUUGGUGUCAGGUGACATT against Olfr1181	-2.05 (active)
GGACUCUUUUAUGAGUUUGTT against Lims1	0.757 (inactive)
GGGUUUUUGAUGAUGAUUCTT against Htatsf1	-0.66 (inactive)
GCCUAAGCCCUUAAAGCGUTT against Lrrc41	0.643 (inactive)
CCCUUUCCUAUUUGUUAUGTT against Serpinb3d	0.754 (inactive)

Sequence	z-score
GCGGCCUCUUGAAUGAUUCTT against Ccndbp1	2.16 (active)
GCCUCACUUUGCCAUGCAUTT against Pou4f1	-1.78 (inactive)
GAUAUUCCUGCUCACAGUGTT against Olfr1265	-1.04 (inactive)
GCUUACUUUGGAACACAAATT against Tex18	1.22 (inactive)
GGACAAAUGACUGGUACCCTT against Gorasp2	-0.314 (inactive)
CGAGAAGAUAUUUAAAGAGTT against Myo10	-0.045 (inactive)
GGAAGAAUCCACUUUGAACTT against Chil4	0.048 (inactive)
GCUAGCACUAAGUGAACCUTT against Ppp1r21	1.25 (inactive)
GGAGAGAUGGUAUUGUUGGTT against Olfr1298	-0.0094 (inactive)
GGAAGCCAAAGAGAAACAATT against Ighmbp2	-0.0223 (inactive)
GGGAUUAAUAUCAUACCGATT against Slc30a5	-1.33 (inactive)
GGUUCGUCAUACCUCCUCATT against C77080	-0.00884 (inactive)
CGACAACAUUUUCCUGUCATT against Serpinc1	-2.07 (active)
GGCUUAUCAUAUGAAGACATT against Aplp2	2.33 (active)
GGAGACUAUUUCAUCUACUTT against Tnfsf15	0.347 (inactive)
CCACGAUAUUCCAGGUCUGTT against AF067063	-1.54 (inactive)
GGAUAUGCAGUGGAACUAUTT against Heph	-2.13 (active)
GGCAAUGGCUUGGUCUUUUTT against Mapk6	0.0141 (inactive)
GGUACUAGAUGACAAAAACTT against Cfap20	0.436 (inactive)
GGGCCUUCUGAUUUAAAAGTT against Slc43a3	-1.01 (inactive)
